Structures are written as SMILES. Over roughly 110,000 compounds, “z-score” has its median near -0.1; the highest 2% begin near 2. Shown is part of a subset that was picked to be rich in the highest values. Activity calls are given as the source filed them.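 The calls were made as follows: active = z-score in the third read window above 3 or below -3; inactive = the rest.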

The target of this assay is Metabotropic glutamate receptor 8 (Rattus norvegicus) (UniProt P70579). The assay is described as follows: mGluR8 Gi/Go-coupled signaling modulation – cell-based, rat, thallium flux, HTS, primary screen (AID 488969). The conditions noted are these: HEK293 rat mGluR8, GIRK (G protein-gated inwardly rectifying potassium channel) thallium flux, FluoZin2; at 10 µM; stronger effect = higher value; submaximal glutamate (EC20) added with thallium.
Metabotropic glutamate receptor 8 (Rattus norvegicus), sequence (P70579 whole entry, looked up): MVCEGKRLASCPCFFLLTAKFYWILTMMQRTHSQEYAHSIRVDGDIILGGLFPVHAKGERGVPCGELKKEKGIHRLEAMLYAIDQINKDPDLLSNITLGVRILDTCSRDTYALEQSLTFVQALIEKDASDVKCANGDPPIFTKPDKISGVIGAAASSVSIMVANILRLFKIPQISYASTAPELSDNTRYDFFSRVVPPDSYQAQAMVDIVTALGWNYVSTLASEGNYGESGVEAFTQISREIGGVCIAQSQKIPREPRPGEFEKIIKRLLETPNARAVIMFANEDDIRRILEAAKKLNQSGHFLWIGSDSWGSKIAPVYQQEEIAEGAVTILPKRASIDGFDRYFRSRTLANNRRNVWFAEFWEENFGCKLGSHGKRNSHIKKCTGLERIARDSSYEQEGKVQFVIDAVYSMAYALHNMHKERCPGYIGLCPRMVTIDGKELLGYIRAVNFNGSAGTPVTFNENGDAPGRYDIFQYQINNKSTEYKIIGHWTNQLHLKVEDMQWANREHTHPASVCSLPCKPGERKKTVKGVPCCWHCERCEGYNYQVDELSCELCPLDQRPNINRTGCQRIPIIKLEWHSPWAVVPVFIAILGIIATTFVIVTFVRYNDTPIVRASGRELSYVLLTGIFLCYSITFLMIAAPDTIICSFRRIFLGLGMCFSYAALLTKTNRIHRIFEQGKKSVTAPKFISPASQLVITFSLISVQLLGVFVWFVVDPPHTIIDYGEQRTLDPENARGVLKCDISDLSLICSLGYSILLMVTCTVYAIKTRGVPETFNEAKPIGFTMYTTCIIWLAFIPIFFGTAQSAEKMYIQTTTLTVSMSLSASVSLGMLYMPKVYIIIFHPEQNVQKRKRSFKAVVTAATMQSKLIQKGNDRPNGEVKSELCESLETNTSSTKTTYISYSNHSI
`COC(=O)c1cc(NC(=O)c2c(Cl)cnn2C)cc(C(=O)OC)c1` came in with a z-score of -0.191.

`O=C(CSc1nnc(-c2cnccn2)n1Cc1ccco1)c1ccc(Cl)cc1` registered a z-score of -0.74.

The molecule `C/C(=N\NC(=O)c1ccncc1)C12CC3CC(CC(C3)C1)C2` yielded a z-score of -0.319.

Regarding `C=C(C)CNC(=S)Nc1nc2c(cc1C(=O)OCC)CCCC2`, the z-score was 3.56 (active).

As for `CCCCCCN1C2=NCCN2c2ccccc21`, the z-score was 7.63 (active).

On to `O=c1[nH]c2ccccc2n1CCC1CCCCC1`, for which the z-score was 5.05 (active).

Turning to `N#Cc1cnc(SCC(=O)c2ccccc2)nc1N`, the z-score was 0.0176.

Turning to `CCN=c1scc(-c2ccco2)n1/N=C/c1ccc(OC)c(O)c1`, the z-score was 0.709.

As for `COCCNC(=O)c1cnn2c1NC(c1ccco1)CC2C(F)(F)F` (stereo not given), the z-score is 0.0267.

For `CNc1cccc2c1C(=O)c1ccccc1C2=O`, the z-score is -0.102.

`Nc1nc(SCC(=O)NC2CCCC2)[nH]c(=O)c1-c1ccccc1`: the z-score turned out to be -0.603.

`CCOC(=O)Nc1ccc2c(c1)Nc1ccccc1S2` displayed a z-score of -0.571.

`O=C(NCC1CCCO1)C1CCN(S(=O)(=O)c2cccc3nonc23)CC1` (stereo not given) showed a z-score of 0.153.

Take `Fc1ccc(NC(=S)N2CCCCC2)cc1`: the z-score was 0.208.

`COc1ccc(/C=C/C(=O)NC(=S)NNC(=O)c2ccco2)cc1`: the z-score was found to be 0.921.

On to `Cc1nn2c(NCCCN(C)C)c3c(nc2c1-c1ccccc1)CCC3`, for which the z-score was 3.36 (active).

On to `O=C(Nc1nnc(-c2ccc(Cl)cc2)o1)c1ccc(N2C(=O)CCC2=O)cc1`, for which the z-score was 4.39 (active).

The molecule `CCOC(=O)CCc1c(C)c2ccc(OCC(=O)N(CC)CC)c(C)c2oc1=O` displayed a z-score of -0.0102.

In the case of `CS(=O)(=O)N(CC(N)=O)c1ccc2c(c1)OCO2`, the z-score was -0.00195.

On to `COc1ccc(Cc2nnc(SCc3c(C)noc3C)n2C2CCCCC2)cc1OC`, for which the z-score was 0.045.

In the case of `O=C(NNC(=O)c1cccs1)c1ccc(Br)o1`, the z-score was -0.207.

Regarding `Cc1ccc2nc(-c3ccc(Br)o3)oc(=O)c2c1`, the z-score stood at -0.0466.

As for `Cc1ccccc1C(=O)NNC(=S)NC(=O)c1ccccc1`, the z-score was 3.78 (active).

`c1ccc(CSc2ncnc3c2cnn3Cc2ccccc2)cc1` returned a z-score of -0.473.

The molecule `S=C(c1ccccc1)N1CCCc2ccccc21` registered a z-score of -0.863.

Consider `COc1ccc(/C=N/NC(=O)C(=O)/C=C2\NC3(CCCC3)Cc3ccccc32)cc1`, for which the z-score is 0.0973.

`O=C(Nc1ccc(N2CCOCC2)cc1N1CCOCC1)c1cccs1` registered a z-score of -0.508.

On to `Cc1ccc(CSc2ccc(-c3ccco3)nn2)cc1`, for which the z-score is 0.361.

In the case of `COc1cccc(/C=N/NC(=O)C(=O)N2CCCC2)c1OC`, the z-score is -0.494.

`COc1ccccc1CC(=O)Nc1ccc(-c2noc(COc3ccc(Cl)c(C)c3)n2)cc1` registered a z-score of -0.166.

`N=c1n(Cc2ccccc2)c2ccccc2n1CC(O)c1ccccc1` (stereo not given) showed a z-score of 0.899.

For `COc1cc(/C=N/NC(=S)NCc2ccco2)cc(OC)c1OC`, the z-score amounted to -0.66.

As to `O=C(NC(=S)Nc1ccc(Cl)cn1)C(c1ccccc1)c1ccccc1`, the z-score is 0.284.

With `COc1cc(OC)cc(C(=O)NNC(=O)NC2CCCCC2)c1`, the z-score was -0.0486.

On to `CC(CCc1ccccc1)NC(=O)Cc1ccc([N+](=O)[O-])cc1` (stereo not given), for which the z-score was -1.51.

In the case of `O=C1N=C(c2ccccc2)S/C1=C\c1cccs1`, the z-score came out at 2.92.

Take `Cc1ccc(C(=O)CNc2cccc(Cl)c2)cc1`: the z-score was -0.0331.

`C/C(=N\NC(=O)c1cccc(N/N=C(\C)c2ccccc2)c1)c1ccccc1` gave a z-score of -0.529.

Regarding `CCCCCNC1=CC(=O)CC(c2ccccc2)C1` (stereo not given), the z-score came to -0.123.

In turn, `COc1ccc(N(C(=O)Cc2cccs2)C(C(=O)NC2CCCCC2)c2cccn2C)cc1` (stereo not given) returned a z-score of -0.0427.

In the case of `COc1ccc(CCNC(=O)CCC(=O)N2CCN(S(=O)(=O)c3ccc(Cl)cc3)CC2)cc1OC`, the z-score turned out to be -0.0943.

Regarding `O=C(NNC(=S)NCc1ccccc1)c1ccc(OC(F)F)cc1`, the z-score was 2.12.

The molecule `Nc1nc(CSC(=S)N2CCN(c3ccccc3)CC2)nc(Nc2ccccc2)n1` came in with a z-score of 0.00399.

`CCc1cc(C(=O)N=Nc2c(O)[nH]c3ccc([N+](=O)[O-])cc23)c2ccccc2n1` returned a z-score of -0.481.

`S=C(NCc1cccs1)Nc1ccc(Cl)cc1`: the z-score is 0.118.

`Cc1ccc(C)c(Cn2nnc3c(=O)[nH]c(C4CCCN(C(=O)C5CCCCC5)C4)nc32)c1` (stereo not given) registered a z-score of -0.651.

For `CN(C(=O)c1ccncc1)c1nnc(-c2cnccn2)s1`, the z-score is -0.251.

`CN(C)C(=S)Nn1c(-c2ccccc2)nc2ccccc2c1=O`: the z-score came out at -0.411.

`O=C(CN1C(=O)CCS(=O)(=O)c2ccccc21)NCc1ccccc1`: the z-score was 0.305.

In the case of `CCN(CC)CCCNC(=O)c1ccc(Cl)c(S(=O)(=O)Nc2ccccc2OC)c1`, the z-score is -0.0127.

For `COC(=O)C(NNc1ccccc1)(NC(=O)c1cccc(F)c1)C(F)(F)F` (stereo not given), the z-score came out at -0.19.

For `Cn1c(=O)c(C(=S)NC(=O)C2CC2)c(N)n(Cc2ccccc2)c1=O`, the z-score was 0.362.

With `CCOC(=O)CSC1=C(C#N)C(=O)NC(c2ccc(OC)c(OC)c2)S1` (stereo not given), the z-score is 6.39 (active).

In turn, `CC1=CC(C)(C)n2c(O)c(N=NC(N)=S)c3cc(C)cc1c32` showed a z-score of 1.04.

On to `O=C(c1ccco1)N1CCN(c2ccc(Cl)c(Cl)c2)CC1`, for which the z-score turned out to be -0.938.

As to `COC(=O)c1sccc1NC(=O)CSc1ccccc1NS(=O)(=O)c1ccc(F)cc1`, the z-score came to 0.941.

Molecule `COc1cccc(N(C(=O)Cn2nnc(-c3ccc(C)o3)n2)C(C(=O)NC(C)(C)C)c2cccs2)c1` (stereo not given) registered a z-score of 0.439.

Turning to `C=CCn1c(-c2cccs2)nc2ccccc21`, the z-score was 3.14 (active).

`Cc1cccc(-n2cc(-c3ccc([N+](=O)[O-])cc3)[nH]c2=S)c1` yielded a z-score of 0.401.

On to `Cc1c(NC(=S)NC(NC(=O)CC(C)C)C(Cl)(Cl)Cl)c(=O)n(-c2ccccc2)n1C` (stereo not given), for which the z-score was 2.53.

Take `O=C(Nc1cccc(F)c1)C1CCN(C(=O)c2ccccc2Cl)CC1`: the z-score is -0.486.

`COc1ccc(S(=O)(=O)N2CCOCC2)cc1NC(=O)c1ccccc1-c1ccc(C(F)(F)F)cc1` came in with a z-score of -0.207.

As for `COc1ccc(C2CC(c3ccc(Cl)c(Cl)c3)Nc3nc(N)nn32)cc1` (stereo not given), the z-score is 3.08 (active).

Consider `O=C(CN1C(=O)c2ccccc2C1=O)NCCc1c[nH]c2ccccc12`, for which the z-score was -0.164.

`CCNc1nnc(-c2ccncc2)s1` came in with a z-score of -0.233.

For `CCN1/C(=C2/OC(=S)N(C)C2=O)Sc2ccccc21`, the z-score was 1.02.

Consider `O=C(COc1ccc(Cl)cc1Cl)Nc1noc2ccccc12`, for which the z-score was 12.9 (active).

For the molecule `CCOC(=O)c1[nH]c(C)c(C(=O)NC2CCCCC2)c1C`, the z-score is 3.27 (active).

`Cc1noc(C)c1S(=O)(=O)N1CCC(Cc2ccccc2)CC1` came in with a z-score of 2.68.

In turn, `COc1cc(/C=N/NC(=O)CCn2nnc3ccccc32)ccc1O` showed a z-score of -0.659.

Molecule `O=C(c1ccc(Br)o1)N1CCCc2ccccc21` displayed a z-score of -0.269.

Consider `O=C(CNS(=O)(=O)c1ccccc1)N1CCN(c2ccccc2)CC1`, for which the z-score was found to be -0.0656.

Turning to `O=c1ccn(-c2cccc(C(F)(F)F)c2)nc1-c1ccn(-c2ccccc2)n1`, the z-score amounted to -0.401.

With `c1ccc(COc2ccc(Nc3ncnc4nc[nH]c34)cc2)cc1`, the z-score is 0.0418.

`Cc1cc(NC(=S)NC(=O)c2ccccc2)ccc1-c1cc2ccccc2oc1=O` yielded a z-score of -0.165.

In turn, `O=C(CSc1ncnc2c1cnn2-c1ccc(F)cc1)NCc1ccc2c(c1)OCO2` came in with a z-score of 0.54.

Consider `CCC(=O)N1c2ccc(C)cc2C2=NNC(=S)NC21O` (stereo not given), for which the z-score is 3.09 (active).

`COC(=O)COn1c(SC(C)C)nc2ccccc2c1=O` had a z-score of 2.57.

On to `COc1ccc2c(c1)NC1(O)c3ccccc3C(=O)C21O` (stereo not given), for which the z-score was determined as 0.297.

Molecule `COc1ccc(CNC(=O)CSCc2cnn(-c3ccccc3)c2-n2cccc2)cc1` had a z-score of 0.0302.

As for `CCOC(=O)CSc1nc(-c2ccc3c(c2)OCO3)ccc1C#N`, the z-score was -0.00752.

For `Cc1ccccc1-c1nc(CN2CCC(C(=O)NCCCN3CCCC3)CC2)c(C)o1`, the z-score came out at 2.76.

In turn, `O=C(NCc1ccco1)c1cccc(S(=O)(=O)N2CCc3ccccc32)c1` displayed a z-score of -0.341.

`CCOc1cccc(-c2cc(-c3n[nH]c(=S)n3CC)c3ccccc3n2)c1` displayed a z-score of 2.09.

`Cc1cc(NS(=O)(=O)c2ccc(NC(=S)NC(=O)c3ccc(F)cc3)cc2)no1` yielded a z-score of -0.0103.

`O=C(Nc1ccc(N2CCCC2)c(S(=O)(=O)Nc2cccc(C(F)(F)F)c2)c1)c1cccs1`: the z-score is -0.233.

As for `CCOC(=O)c1c(C)oc2ccc(O)c(CN3CCCCC3)c12`, the z-score is 3.52 (active).

In turn, `Cc1ccc2nc3sc(C(=O)N4CCCc5ccccc54)c(N)c3cc2c1` came in with a z-score of 0.484.

As to `COC(=O)c1ccc(/C=N/NC(=O)CC(=O)NCC(C)C)cc1`, the z-score was -0.0626.

In the case of `O=C(NCc1cccs1)Nc1cccc(Cl)c1`, the z-score stood at 0.43.

The molecule `CN(c1cccc(NC(=O)c2ccccc2N(C)S(=O)(=O)c2ccccc2)c1)S(C)(=O)=O` showed a z-score of -0.199.

`CC(NC(=O)Nc1nnc(C(F)(F)F)s1)N1C(=O)C2C3C=CC(C3)C2C1=O` (stereo not given) gave a z-score of 0.0447.

Regarding `COc1ccc(CCN2C(=O)CC(C(N)=O)SC2=Nc2ccccc2)cc1OC` (stereo not given), the z-score is 1.15.

In turn, `Cc1sc(NC(=O)C2C3CCC(O3)C2C(=O)O)c(C(=O)OC(C)C)c1-c1ccc(Cl)cc1` (stereo not given) yielded a z-score of -0.429.

As for `Cc1cc(NC(=O)c2cc3ccccc3oc2=O)no1`, the z-score was 0.0723.

For the molecule `COc1ccc(OC)c(-c2cc(C(F)(F)F)c3c(n2)sc2c(O)cc(=O)[nH]c23)c1`, the z-score is -0.747.

Turning to `Cc1nn(CC(=O)Nc2ccc(Cl)c(S(=O)(=O)N(C)C)c2)c(C)c1[N+](=O)[O-]`, the z-score was 4.55 (active).

With `S=c1[nH]nc(-c2ccncc2)n1Cc1ccccc1`, the z-score was 1.42.

For the molecule `O=C(O)C1C2C=CC(C2)C1C(=O)NC1CCN(Cc2ccccc2)CC1` (stereo not given), the z-score was 0.581.

As to `Cc1ccnc(SCC(=O)Nc2c(C)n(C)n(-c3ccccc3)c2=O)n1`, the z-score stood at -0.181.

`Cc1cc(C)cc(NC(=O)C(Nc2ccccc2)c2ccccc2)c1` (stereo not given) gave a z-score of 0.168.

With `CSc1nc(Cc2ccc(Cl)cc2)nc2ccccc12`, the z-score was 0.221.

For the molecule `O=C(NCc1ccco1)c1cnn2c(C(F)(F)F)cc(-c3ccccc3)nc12`, the z-score was -0.67.

The molecule `C=CCn1c(Cc2cccs2)nnc1SCC(=O)c1ccc2ccccc2c1` displayed a z-score of -0.708.

Turning to `Cc1ccc(Cn2nnc3c(=O)[nH]c(C4CCN(C(=O)c5cccs5)CC4)nc32)cc1`, the z-score was -0.73.

`Cc1ccc(C(=O)COC(=O)c2n[nH]c(=O)c3ccccc23)cc1`: the z-score is -0.454.

Take `CSC1=N/C(=C\c2ccc(C)cc2)C(=O)S1`: the z-score was -0.344.

For the molecule `Cc1cc(C(=O)N2CCN(c3ccccc3)CC2)no1`, the z-score was 0.106.

As to `O=C(NNC(=O)c1cc(-c2ccccc2)n(-c2ccccc2)n1)c1cccc([N+](=O)[O-])c1`, the z-score is 6.49 (active).

`COc1ccc(C(=O)C2CCN(S(=O)(=O)c3ccc4c(c3)OCCO4)CC2)cc1`: the z-score was found to be 0.21.

For the molecule `CC(C)c1ccccc1NC(=O)COC(=O)/C=C/c1cccc([N+](=O)[O-])c1`, the z-score was 5.9 (active).

The molecule `O=C(O)C1CC(=O)N(Cc2cccs2)C1` (stereo not given) showed a z-score of 0.254.

In turn, `CCC1(c2ccccc2)NC(=S)N(c2cccc(C)c2C)N1` (stereo not given) gave a z-score of 1.26.

Molecule `O=C(O)c1ccccc1NS(=O)(=O)c1cccc(C(F)(F)F)c1` displayed a z-score of -0.814.

For `CS(=O)(=O)N1CCN(c2ccccc2NC(=O)c2cccc3ccccc23)CC1`, the z-score is -0.227.

The values above are taken from PubChem BioAssay AID488969 (Vanderbilt High Throughput Screening Facility, 2010).
